From PubChem BioAssay (EPA / NIEHS)
Active and inactive are the calls of the source. How the source made its calls: active means hit-call score of the fitted dose curve at least 0.9, where 1 is the maximum; inactive means score below 0.9.

Key:
[1] = read-out: Tissue plasminogen activator (tPA), PLAT (gene 5327); experiment: BSK_BE3C_tPA: BioMAP Diversity Plus: BE3C Assay for Tissue plasminogen activator (tPA) Biomarker Activity (AID 2283041); settings: primary human bronchial epithelial cells; actives raise or lower the signal;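 further: tPA level quantified by ELISA one day after compound addition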
Summary of the method: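 Human primary bronchial epithelial cells were dosed with chemical and tPA biomarker levels measured by ELISA 24 hours later. Activity was fitted bidirectionally against DMSO as negative control and baseline.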

[2] = read-out: Interleukin-8 (IL8), CXCL8 (gene 3576); experiment: BSK_CASM3C_IL8: BioMAP Diversity Plus: CASM3C Assay for Interleukin-8 (IL8) Biomarker Activity (AID 2283042); settings: primary human coronary artery smooth muscle cells; actives raise or lower the signal;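 further: IL-8 protein level quantified by ELISA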
[3] = read-out: Human Leukocyte Antigen - DR isotype (HLADR), HLA-DRA (gene 3122); experiment: BSK_CASM3C_HLADR: BioMAP Diversity Plus: CASM3C Assay for Human Leukocyte Antigen - DR isotype (HLADR) Biomarker Activity (AID 2283043); settings: primary human coronary artery smooth muscle cells; actives raise or lower the signal;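 further: cell-surface HLA-DR protein level quantified by ELISA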
[4] = read-out: Macrophage colony-stimulating factor (MCSF), CSF1 (gene 1435); experiment: BSK_CASM3C_MCSF: BioMAP Diversity Plus: CASM3C Assay for Macrophage colony-stimulating factor (MCSF) Biomarker Activity (AID 2283044); settings: primary human coronary artery smooth muscle cells; actives raise or lower the signal;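 further: M-CSF protein amount quantified by ELISA after 24 h exposure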
[5] = read-out: Low-density lipoprotein receptor (LDLR), LDLR (gene 3949); experiment: BSK_CASM3C_LDLR: BioMAP Diversity Plus: CASM3C Assay for Low-density lipoprotein receptor (LDLR) Biomarker Activity (AID 2283045); settings: primary human coronary artery smooth muscle cells; actives raise or lower the signal;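 further: LDLR protein level on the cell surface quantified by ELISA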
[6] = read-out: Monocyte Chemoattractant Protein-1 (MCP1), CCL2 (gene 6347); experiment: BSK_CASM3C_MCP1: BioMAP Diversity Plus: CASM3C Assay for Monocyte Chemoattractant Protein-1 (MCP1) Biomarker Activity (AID 2283046); settings: primary human coronary artery smooth muscle cells; actives raise or lower the signal;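 further: MCP-1 level quantified by ELISA 24 h after dosing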
[7] = BSK_CASM3C_Proliferation: Cell Proliferation Assessment in the BioMAP Diversity Plus: CASM3C Assay (AID 2283047); settings: primary human coronary artery smooth muscle cells;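 further: sulforhodamine B total protein stain as relative cell number at 560 nm; sub-confluent cells exposed 48 h before staining; fitted both ways against DMSO so gain or loss of cell number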
[8] = read-out: Monokine induced gamma interferon (MIG), CXCL9 (gene 4283); experiment: BSK_CASM3C_MIG: BioMAP Diversity Plus: CASM3C Assay for Monokine induced gamma interferon (MIG) Biomarker Activity (AID 2283048); settings: primary human coronary artery smooth muscle cells; actives raise or lower the signal;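 further: MIG protein level measured by ELISA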
[9] = read-out: serum amyloid A (SAA), SAA1 (gene 6288); experiment: BSK_CASM3C_SAA: BioMAP Diversity Plus: CASM3C Assay for serum amyloid A (SAA) Biomarker Activity (AID 2283049); settings: primary human coronary artery smooth muscle cells; actives raise or lower the signal;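 further: SAA protein level quantified by ELISA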
[10] = BSK_CASM3C_SRB: Viability Assessment in the BioMAP Diversity Plus: CASM3C Assay (AID 2283050); settings: primary human coronary artery smooth muscle cells;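 further: total protein by SRB staining as cytotoxicity measure in parallel cultures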
[11] = read-out: Thrombomodulin, THBD (gene 7056); experiment: BSK_CASM3C_Thrombomodulin: BioMAP Diversity Plus: CASM3C Assay for Thrombomodulin Biomarker Activity (AID 2283051); settings: primary human coronary artery smooth muscle cells; actives raise or lower the signal;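 further: thrombomodulin protein level measured by ELISA 24 h after dosing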
[12] = read-out: Tissue Factor, F3 (gene 2152); experiment: BSK_CASM3C_TissueFactor: BioMAP Diversity Plus: CASM3C Assay for Tissue Factor Biomarker Activity (AID 2283052); settings: primary human coronary artery smooth muscle cells; actives raise or lower the signal;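 further: cell surface tissue factor protein level read by ELISA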
[13] = read-out: Interferon-gamma inducible Protein 10 (IP10), CXCL10 (gene 3627); experiment: BSK_hDFCGF_IP10: BioMAP Diversity Plus: hDFCGF Assay for Interferon-gamma inducible Protein 10 (IP10) Biomarker Activity (AID 2283053); settings: primary human foreskin fibroblasts; actives raise or lower the signal
Summary of the method: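 Human foreskin fibroblast primary cells (hDFCGF system) were dosed with chemical and assayed at 24 h; IP-10 measured by ELISA. Activity fitted bidirectionally relative to DMSO negative control as baseline.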

[14] = read-out: Urokinase-type plasminogen activator receptor (uPAR), PLAUR (gene 5329); experiment: BSK_CASM3C_uPAR: BioMAP Diversity Plus: CASM3C Assay for Urokinase-type plasminogen activator receptor (uPAR) Biomarker Activity (AID 2283054); settings: primary human coronary artery smooth muscle cells; actives raise or lower the signal;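 further: cell-surface uPAR protein level quantified by ELISA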
[15] = read-out: Vascular cell adhesion molecule 1 (VCAM1), VCAM1 (gene 7412); experiment: BSK_CASM3C_VCAM1: BioMAP Diversity Plus: CASM3C Assay for Vascular cell adhesion molecule 1 (VCAM1) Biomarker Activity (AID 2283055); settings: primary human coronary artery smooth muscle cells; actives raise or lower the signal;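 further: VCAM-1 protein level quantified by ELISA on the cells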
[16] = read-out: Collagen III, COL3A1 (gene 1281); experiment: BSK_hDFCGF_CollagenIII: BioMAP Diversity Plus: hDFCGF Assay for Collagen III Biomarker Activity (AID 2283056); settings: primary human foreskin fibroblasts; actives raise or lower the signal
Summary of the method: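 Response relative to DMSO, fitted in both directions, reflects ELISA-measured collagen III in human primary skin fibroblasts 24 h after compound addition.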

[17] = read-out: Epidermal growth factor receptor (EGFR), EGFR (gene 1956); experiment: BSK_hDFCGF_EGFR: BioMAP Diversity Plus: hDFCGF Assay for Epidermal growth factor receptor (EGFR) Biomarker Activity (AID 2283057); settings: primary human foreskin fibroblasts; actives raise or lower the signal
Summary of the method: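 Primary human foreskin fibroblasts were exposed to compound for 24 h, after which cell-surface EGFR was quantified by ELISA. Activity was fitted bidirectionally against the DMSO negative control as baseline.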

[18] = read-out: Interleukin-8 (IL8), CXCL8 (gene 3576); experiment: BSK_hDFCGF_IL8: BioMAP Diversity Plus: hDFCGF Assay for Interleukin-8 (IL8) Biomarker Activity (AID 2283058); settings: primary human foreskin fibroblasts; actives raise or lower the signal
Summary of the method: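 Fibroblast monolayers (human foreskin, hDFCGF) received test chemical for 24 h before ELISA detection of IL-8; either increases or decreases relative to DMSO count as activity.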

[19] = BSK_hDFCGF_Proliferation: Cell Proliferation Assessment in the BioMAP Diversity Plus: hDFCGF Assay (AID 2283059); settings: primary human foreskin fibroblasts;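 further: curves fitted for both rise and fall of signal versus DMSO baseline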
Summary of the method: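 Primary human foreskin fibroblasts, sub-confluent; […]; 10% TCA fix, 0.1% SRB stain, A560 total protein. Gain/loss fitted bidirectionally vs DMSO control.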

[20] = read-out: Macrophage colony-stimulating factor (MCSF), CSF1 (gene 1435); experiment: BSK_hDFCGF_MCSF: BioMAP Diversity Plus: hDFCGF Assay for Macrophage colony-stimulating factor (MCSF) Biomarker Activity (AID 2283060); settings: primary human foreskin fibroblasts; actives raise or lower the signal
Summary of the method: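 fibroblasts (human foreskin, primary), 24 h post-dose; M-CSF by ELISA; bidirectional fit, DMSO = baseline.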

ClC(Cl)=C(Cl)C(Cl)=C(Cl)Cl
outcome [1]: inactive
outcome [2]: inactive
outcome [3]: inactive
outcome [4]: inactive
outcome [5]: inactive
outcome [6]: inactive
AC50 [7]: 1.52 µM (active)
outcome [8]: inactive
outcome [9]: inactive
outcome [10]: inactive
AC50 [11]: 0.0235 µM (active)
outcome [12]: inactive
outcome [13]: inactive
outcome [14]: inactive
AC50 [15]: 20 µM (active)
AC50 [16]: 20 µM (active)
outcome [17]: inactive
outcome [18]: inactive
AC50 [19]: 29.4 µM (active)
outcome [20]: inactive

CC(C)(OO)c1ccccc1
outcome [1]: inactive
outcome [2]: inactive
outcome [3]: inactive
outcome [4]: inactive
outcome [5]: inactive
outcome [6]: inactive
AC50 [7]: 22.5 µM (active)
outcome [8]: inactive
outcome [9]: inactive
outcome [10]: inactive
outcome [11]: inactive
outcome [12]: inactive
AC50 [13]: 32.7 µM (active)
outcome [14]: inactive
outcome [15]: inactive
AC50 [16]: 20 µM (active)
AC50 [17]: 35.8 µM (active)
AC50 [18]: 38.1 µM (active)
AC50 [19]: 6.71 µM (active)
AC50 [20]: 28.9 µM (active)

CCOP(=S)(OCC)Oc1nc(Cl)c(Cl)cc1Cl
outcome [1]: inactive
outcome [2]: inactive
outcome [3]: inactive
outcome [4]: inactive
outcome [5]: inactive
outcome [6]: inactive
outcome [7]: inactive
outcome [8]: inactive
outcome [9]: inactive
outcome [10]: inactive
AC50 [11]: 26.9 µM (active)
outcome [12]: inactive
AC50 [13]: 20 µM (active)
outcome [14]: inactive
outcome [15]: inactive
AC50 [16]: 9.2 µM (active)
outcome [17]: inactive
outcome [18]: inactive
AC50 [19]: 14.9 µM (active)
AC50 [20]: 11.9 µM (active)

COC(=O)Cc1ccccc1
outcome [1]: inactive
outcome [2]: inactive
outcome [3]: inactive
outcome [4]: inactive
outcome [5]: inactive
outcome [6]: inactive
outcome [7]: inactive
outcome [8]: inactive
outcome [9]: inactive
outcome [10]: inactive
outcome [11]: inactive
outcome [12]: inactive
outcome [13]: inactive
outcome [14]: inactive
outcome [15]: inactive
outcome [16]: inactive
outcome [17]: inactive
outcome [18]: inactive
outcome [19]: inactive
outcome [20]: inactive

CC(C)(C)c1cc(O)ccc1O
outcome [1]: inactive
outcome [2]: inactive
AC50 [3]: 20 µM (active)
AC50 [4]: 20 µM (active)
outcome [5]: inactive
outcome [6]: inactive
AC50 [7]: 29.6 µM (active)
outcome [8]: inactive
outcome [9]: inactive
outcome [10]: inactive
AC50 [11]: 14.7 µM (active)
AC50 [12]: 11.2 µM (active)
AC50 [13]: 4.87 µM (active)
outcome [14]: inactive
AC50 [15]: 23.7 µM (active)
AC50 [16]: 5.6 µM (active)
AC50 [17]: 5.78 µM (active)
AC50 [18]: 9.21 µM (active)
AC50 [19]: 0.472 µM (active)
AC50 [20]: 5.23 µM (active)

CCCCCCCCC(=O)NCc1ccc(O)c(OC)c1
outcome [1]: inactive
outcome [2]: inactive
AC50 [3]: 32.3 µM (active)
outcome [4]: inactive
outcome [5]: inactive
outcome [6]: inactive
AC50 [7]: 20 µM (active)
outcome [8]: inactive
outcome [9]: inactive
outcome [10]: inactive
outcome [11]: inactive
outcome [12]: inactive
outcome [13]: inactive
AC50 [14]: 20 µM (active)
outcome [15]: inactive
AC50 [16]: 25.6 µM (active)
outcome [17]: inactive
outcome [18]: inactive
outcome [19]: inactive
outcome [20]: inactive
